What all share (assay): DAPPL (digital affinity profiling via proximity ligation, sequencing); 10 mM Tris-HCl pH 7.5, 50 mM NaCl, 1 mM DTT, 4% glycerol, room temperature, 30 min; GST-TFs on glutathione beads, 16-mer random dsDNA library, 0.1% formaldehyde crosslink after washing; high values mean tight binding
What all share (settings): protein: recombinant; tags: N-terminal GST; dsDNA, one strand shown

Experiment [1] concerns the target T1, ELK1 (Homo sapiens, UniProt P19419 1-428).
T1 sequence: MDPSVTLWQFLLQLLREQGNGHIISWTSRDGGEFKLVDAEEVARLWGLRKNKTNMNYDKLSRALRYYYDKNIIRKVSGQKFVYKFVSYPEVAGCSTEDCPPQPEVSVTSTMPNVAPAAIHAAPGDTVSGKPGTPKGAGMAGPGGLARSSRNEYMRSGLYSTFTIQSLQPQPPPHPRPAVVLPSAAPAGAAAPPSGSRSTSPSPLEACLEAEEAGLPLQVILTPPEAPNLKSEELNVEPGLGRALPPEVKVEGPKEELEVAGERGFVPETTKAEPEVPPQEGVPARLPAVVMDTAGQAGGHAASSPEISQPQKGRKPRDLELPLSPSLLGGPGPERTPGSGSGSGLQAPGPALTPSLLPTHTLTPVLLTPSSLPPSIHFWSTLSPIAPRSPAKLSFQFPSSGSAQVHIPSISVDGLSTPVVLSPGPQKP
The method, boiled down: (§1)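 The binding signal reported is, for every hexamer, its read frequency for a factor over its read frequency for the tag-only sample. Reads came from pools of yeast-expressed, GST-fused human transcription factors on glutathione beads, barcoded with DNA and mixed with that sample, which were incubated with 200 nmole of a random double-stranded 16-mer DNA library in Tris/NaCl/DTT/glycerol buffer at room temperature for 30 min. After washing, the pools were crosslinked with 0.1% formaldehyde, proximity-ligated with BsaI/T4 ligase for 1 h at 37 °C, PCR-amplified and sequenced on an Illumina NextSeq500.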

Experiment [2] addresses T2, GABPA (Homo sapiens, UniProt Q06546 1-454).
T2 sequence: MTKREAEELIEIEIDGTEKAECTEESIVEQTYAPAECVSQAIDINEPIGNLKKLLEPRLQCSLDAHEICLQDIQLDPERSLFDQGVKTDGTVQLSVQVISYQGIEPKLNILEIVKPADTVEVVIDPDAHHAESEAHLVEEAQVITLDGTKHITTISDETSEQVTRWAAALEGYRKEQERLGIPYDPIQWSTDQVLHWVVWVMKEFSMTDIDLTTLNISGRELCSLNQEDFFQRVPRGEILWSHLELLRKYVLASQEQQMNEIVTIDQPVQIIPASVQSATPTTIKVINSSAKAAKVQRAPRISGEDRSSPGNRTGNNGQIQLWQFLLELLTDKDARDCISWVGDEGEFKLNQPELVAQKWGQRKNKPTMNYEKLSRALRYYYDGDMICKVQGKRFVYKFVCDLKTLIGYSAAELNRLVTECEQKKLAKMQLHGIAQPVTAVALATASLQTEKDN
The method, boiled down:
as §1

Experiment [3] addresses T3, ERG (Homo sapiens, UniProt P11308 1-479).
T3 sequence: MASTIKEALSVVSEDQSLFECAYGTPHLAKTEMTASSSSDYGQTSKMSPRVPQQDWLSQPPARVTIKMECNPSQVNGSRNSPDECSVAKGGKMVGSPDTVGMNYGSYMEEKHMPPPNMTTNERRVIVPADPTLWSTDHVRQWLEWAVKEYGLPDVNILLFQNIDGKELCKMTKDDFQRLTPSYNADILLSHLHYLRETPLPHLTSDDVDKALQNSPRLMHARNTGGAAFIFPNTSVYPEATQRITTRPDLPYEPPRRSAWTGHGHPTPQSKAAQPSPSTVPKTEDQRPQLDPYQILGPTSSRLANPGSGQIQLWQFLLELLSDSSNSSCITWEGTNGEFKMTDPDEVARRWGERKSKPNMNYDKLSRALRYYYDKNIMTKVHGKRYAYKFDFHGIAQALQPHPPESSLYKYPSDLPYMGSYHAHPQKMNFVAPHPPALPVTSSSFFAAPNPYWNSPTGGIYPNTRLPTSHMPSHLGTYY
The method, boiled down: as §1

For experiment [4], the target named is ELF1 (Homo sapiens, UniProt P32519 1-619). The method in brief:
as §1

Experiment [5] deals with T4, EHF (Homo sapiens, UniProt Q9NZC4 1-300).
T4 sequence: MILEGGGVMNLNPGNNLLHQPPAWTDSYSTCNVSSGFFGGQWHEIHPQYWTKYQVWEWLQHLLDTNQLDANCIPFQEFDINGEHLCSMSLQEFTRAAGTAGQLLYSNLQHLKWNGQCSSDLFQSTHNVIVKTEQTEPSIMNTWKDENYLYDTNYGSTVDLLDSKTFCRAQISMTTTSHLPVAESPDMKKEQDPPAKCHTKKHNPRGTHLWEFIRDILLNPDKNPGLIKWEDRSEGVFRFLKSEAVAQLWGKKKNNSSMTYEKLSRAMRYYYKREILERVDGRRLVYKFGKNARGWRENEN
The method in brief: as §1

Experiment [6] concerns the target SPIB (Homo sapiens, UniProt Q01892 1-262). The method, boiled down: as §1
Experiment [7] has as its target T5, FEV (Homo sapiens, UniProt Q99581 1-238).
T5 sequence: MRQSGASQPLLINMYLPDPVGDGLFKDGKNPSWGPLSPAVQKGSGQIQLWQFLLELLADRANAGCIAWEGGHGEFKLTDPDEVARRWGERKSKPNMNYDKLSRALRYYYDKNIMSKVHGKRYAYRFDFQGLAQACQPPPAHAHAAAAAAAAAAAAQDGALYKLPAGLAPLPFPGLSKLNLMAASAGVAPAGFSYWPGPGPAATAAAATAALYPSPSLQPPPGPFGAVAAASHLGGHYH
The method in brief:
as §1

Experiment [8] deals with ETV5 (Homo sapiens, UniProt P41161 1-510). The method, boiled down:
as §1

Experiment [9] deals with ELF4 (Homo sapiens, UniProt Q99607 1-663). The method in brief:
as §1

Experiment [10] deals with T6, ELK4 (Homo sapiens, UniProt P28324-2 1-405).
T6 sequence: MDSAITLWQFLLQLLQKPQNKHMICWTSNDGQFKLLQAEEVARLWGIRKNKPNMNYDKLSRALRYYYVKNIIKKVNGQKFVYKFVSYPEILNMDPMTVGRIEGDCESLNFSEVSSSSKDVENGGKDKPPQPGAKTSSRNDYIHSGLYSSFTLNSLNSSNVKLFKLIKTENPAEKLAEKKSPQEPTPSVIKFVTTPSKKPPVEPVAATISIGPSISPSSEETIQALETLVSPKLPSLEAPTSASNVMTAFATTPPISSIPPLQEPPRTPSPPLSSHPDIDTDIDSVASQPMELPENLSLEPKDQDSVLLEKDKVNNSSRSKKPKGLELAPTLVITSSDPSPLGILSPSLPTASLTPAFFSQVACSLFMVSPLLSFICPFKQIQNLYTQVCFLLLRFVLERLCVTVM
The method, boiled down:
as §1

In experiment [11] the target is T7, ETV2 (Homo sapiens, UniProt O00321 1-342).
T7 sequence: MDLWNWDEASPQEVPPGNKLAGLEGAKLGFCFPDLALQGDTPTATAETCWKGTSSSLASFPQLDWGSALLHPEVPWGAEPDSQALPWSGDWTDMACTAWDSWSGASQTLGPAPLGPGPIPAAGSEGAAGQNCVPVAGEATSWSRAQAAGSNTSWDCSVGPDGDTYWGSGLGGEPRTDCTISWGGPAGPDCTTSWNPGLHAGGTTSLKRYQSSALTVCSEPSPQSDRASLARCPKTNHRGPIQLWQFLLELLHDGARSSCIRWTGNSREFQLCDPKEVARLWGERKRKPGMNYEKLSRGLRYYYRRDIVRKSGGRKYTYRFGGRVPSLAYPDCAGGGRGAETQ
The method, boiled down: as §1

Experiment [12] has as its target T8, ELF3 (Homo sapiens, UniProt P78545 1-371).
T8 sequence: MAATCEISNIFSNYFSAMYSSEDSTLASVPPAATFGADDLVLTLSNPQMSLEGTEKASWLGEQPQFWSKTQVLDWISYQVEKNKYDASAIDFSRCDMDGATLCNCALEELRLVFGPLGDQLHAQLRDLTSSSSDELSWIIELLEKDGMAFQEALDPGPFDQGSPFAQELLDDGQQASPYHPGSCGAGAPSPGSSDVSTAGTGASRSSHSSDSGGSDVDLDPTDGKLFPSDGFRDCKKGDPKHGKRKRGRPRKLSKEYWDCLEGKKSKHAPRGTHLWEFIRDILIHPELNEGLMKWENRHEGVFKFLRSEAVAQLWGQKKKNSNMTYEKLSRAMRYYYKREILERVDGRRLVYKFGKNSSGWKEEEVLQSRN
The method, boiled down: as §1

For experiment [13], the target named is ETV1 (Homo sapiens, UniProt P50549 1-477). The method in brief: as §1
Chain of ETV1 (P50549 whole entry): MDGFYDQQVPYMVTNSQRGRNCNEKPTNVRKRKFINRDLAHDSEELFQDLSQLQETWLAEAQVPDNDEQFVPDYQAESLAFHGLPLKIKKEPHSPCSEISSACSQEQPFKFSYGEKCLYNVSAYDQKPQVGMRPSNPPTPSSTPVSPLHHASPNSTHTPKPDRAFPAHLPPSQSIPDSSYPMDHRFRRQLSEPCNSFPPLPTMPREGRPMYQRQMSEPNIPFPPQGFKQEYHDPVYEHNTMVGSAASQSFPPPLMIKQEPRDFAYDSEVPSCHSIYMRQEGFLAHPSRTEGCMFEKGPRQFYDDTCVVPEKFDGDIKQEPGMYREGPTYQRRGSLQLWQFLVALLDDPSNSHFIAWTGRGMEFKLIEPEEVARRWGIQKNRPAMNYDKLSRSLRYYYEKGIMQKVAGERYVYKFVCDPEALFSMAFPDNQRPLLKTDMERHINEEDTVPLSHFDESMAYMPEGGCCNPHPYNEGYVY
The target in experiment [14] is T9, ETV3L (Homo sapiens, UniProt Q6ZN32 1-361).
T9 sequence: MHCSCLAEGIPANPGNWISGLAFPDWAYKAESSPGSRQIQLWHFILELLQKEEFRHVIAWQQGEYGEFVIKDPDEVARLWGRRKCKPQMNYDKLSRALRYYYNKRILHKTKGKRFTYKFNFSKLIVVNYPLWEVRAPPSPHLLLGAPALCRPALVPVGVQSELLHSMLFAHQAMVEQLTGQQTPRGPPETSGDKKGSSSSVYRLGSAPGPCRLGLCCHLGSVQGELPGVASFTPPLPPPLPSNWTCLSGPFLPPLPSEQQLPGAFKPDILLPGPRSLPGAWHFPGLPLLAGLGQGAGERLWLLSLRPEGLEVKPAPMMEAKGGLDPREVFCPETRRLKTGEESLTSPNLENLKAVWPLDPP
The method in brief: as §1

Experiment [15] addresses T10, ETS2 (Homo sapiens, UniProt P15036 1-469).
T10 sequence: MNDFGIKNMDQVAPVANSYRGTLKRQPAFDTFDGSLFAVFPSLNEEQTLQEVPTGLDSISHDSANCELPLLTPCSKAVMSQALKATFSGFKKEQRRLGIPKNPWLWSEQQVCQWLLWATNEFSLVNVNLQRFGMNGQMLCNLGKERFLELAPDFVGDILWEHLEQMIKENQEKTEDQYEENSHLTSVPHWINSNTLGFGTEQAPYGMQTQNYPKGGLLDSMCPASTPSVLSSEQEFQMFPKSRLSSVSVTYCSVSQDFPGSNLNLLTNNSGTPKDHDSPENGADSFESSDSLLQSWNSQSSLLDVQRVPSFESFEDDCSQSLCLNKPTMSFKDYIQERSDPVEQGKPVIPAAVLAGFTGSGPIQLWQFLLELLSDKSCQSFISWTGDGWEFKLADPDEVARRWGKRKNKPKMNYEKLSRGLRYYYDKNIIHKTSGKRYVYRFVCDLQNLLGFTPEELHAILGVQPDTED
The method in brief:
as §1

The target in experiment [16] is T11, SPDEF (Homo sapiens, UniProt O95238 1-335).
T11 sequence: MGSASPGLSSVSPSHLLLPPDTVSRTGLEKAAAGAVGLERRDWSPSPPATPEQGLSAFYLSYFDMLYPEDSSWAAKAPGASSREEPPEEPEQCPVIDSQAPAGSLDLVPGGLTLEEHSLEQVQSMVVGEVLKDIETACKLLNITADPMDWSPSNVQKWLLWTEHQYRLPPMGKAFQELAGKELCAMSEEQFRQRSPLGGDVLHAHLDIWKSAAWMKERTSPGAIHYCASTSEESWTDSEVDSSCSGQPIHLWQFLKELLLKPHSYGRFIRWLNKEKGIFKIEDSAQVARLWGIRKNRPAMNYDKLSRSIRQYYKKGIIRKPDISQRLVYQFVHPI
The method, boiled down:
as §1

The target of experiment [17] is T12, ETV7 (Homo sapiens, UniProt Q9Y603 1-341).
T12 sequence: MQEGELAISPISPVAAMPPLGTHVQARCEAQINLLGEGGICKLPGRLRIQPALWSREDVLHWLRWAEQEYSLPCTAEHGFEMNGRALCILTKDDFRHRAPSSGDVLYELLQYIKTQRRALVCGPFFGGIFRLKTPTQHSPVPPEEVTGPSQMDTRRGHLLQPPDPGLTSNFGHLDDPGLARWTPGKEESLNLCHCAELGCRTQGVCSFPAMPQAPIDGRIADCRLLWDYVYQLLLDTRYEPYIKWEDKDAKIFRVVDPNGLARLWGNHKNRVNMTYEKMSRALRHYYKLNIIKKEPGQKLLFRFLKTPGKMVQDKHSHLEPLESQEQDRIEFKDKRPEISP
The method, boiled down:
as §1

Experiment [18] deals with ETV6 (Homo sapiens, UniProt P41212 1-452). The method, boiled down: as §1
Chain of ETV6 (P41212 whole entry): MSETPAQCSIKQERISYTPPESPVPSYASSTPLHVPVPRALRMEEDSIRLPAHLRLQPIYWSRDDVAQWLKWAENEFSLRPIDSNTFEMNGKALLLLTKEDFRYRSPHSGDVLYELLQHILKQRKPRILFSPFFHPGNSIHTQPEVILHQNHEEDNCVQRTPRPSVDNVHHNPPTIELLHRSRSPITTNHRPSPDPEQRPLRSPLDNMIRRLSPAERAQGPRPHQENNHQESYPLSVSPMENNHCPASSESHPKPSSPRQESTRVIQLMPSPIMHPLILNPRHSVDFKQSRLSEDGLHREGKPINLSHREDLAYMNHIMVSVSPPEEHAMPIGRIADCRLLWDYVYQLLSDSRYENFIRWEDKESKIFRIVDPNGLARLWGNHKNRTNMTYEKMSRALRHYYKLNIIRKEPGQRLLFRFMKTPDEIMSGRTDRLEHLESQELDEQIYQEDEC

Chain of ELF1 (P32519 whole entry): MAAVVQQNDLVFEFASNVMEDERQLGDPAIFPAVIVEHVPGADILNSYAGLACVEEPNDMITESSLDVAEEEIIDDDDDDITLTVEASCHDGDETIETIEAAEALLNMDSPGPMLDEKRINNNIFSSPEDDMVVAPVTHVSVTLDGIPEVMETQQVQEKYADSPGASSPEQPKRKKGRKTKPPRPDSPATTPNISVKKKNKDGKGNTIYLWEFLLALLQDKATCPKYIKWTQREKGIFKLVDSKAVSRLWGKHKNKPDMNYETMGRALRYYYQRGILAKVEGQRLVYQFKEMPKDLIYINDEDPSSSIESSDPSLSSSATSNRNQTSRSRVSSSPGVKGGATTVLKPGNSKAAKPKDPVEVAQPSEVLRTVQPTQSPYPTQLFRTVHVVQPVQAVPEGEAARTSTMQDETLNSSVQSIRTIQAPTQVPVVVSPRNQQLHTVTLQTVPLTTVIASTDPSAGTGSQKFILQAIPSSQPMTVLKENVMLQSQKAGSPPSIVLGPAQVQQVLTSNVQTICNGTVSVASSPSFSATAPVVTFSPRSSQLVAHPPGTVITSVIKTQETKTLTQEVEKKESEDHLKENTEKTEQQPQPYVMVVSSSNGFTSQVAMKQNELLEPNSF
Chain of ELF4 (Q99607 whole entry): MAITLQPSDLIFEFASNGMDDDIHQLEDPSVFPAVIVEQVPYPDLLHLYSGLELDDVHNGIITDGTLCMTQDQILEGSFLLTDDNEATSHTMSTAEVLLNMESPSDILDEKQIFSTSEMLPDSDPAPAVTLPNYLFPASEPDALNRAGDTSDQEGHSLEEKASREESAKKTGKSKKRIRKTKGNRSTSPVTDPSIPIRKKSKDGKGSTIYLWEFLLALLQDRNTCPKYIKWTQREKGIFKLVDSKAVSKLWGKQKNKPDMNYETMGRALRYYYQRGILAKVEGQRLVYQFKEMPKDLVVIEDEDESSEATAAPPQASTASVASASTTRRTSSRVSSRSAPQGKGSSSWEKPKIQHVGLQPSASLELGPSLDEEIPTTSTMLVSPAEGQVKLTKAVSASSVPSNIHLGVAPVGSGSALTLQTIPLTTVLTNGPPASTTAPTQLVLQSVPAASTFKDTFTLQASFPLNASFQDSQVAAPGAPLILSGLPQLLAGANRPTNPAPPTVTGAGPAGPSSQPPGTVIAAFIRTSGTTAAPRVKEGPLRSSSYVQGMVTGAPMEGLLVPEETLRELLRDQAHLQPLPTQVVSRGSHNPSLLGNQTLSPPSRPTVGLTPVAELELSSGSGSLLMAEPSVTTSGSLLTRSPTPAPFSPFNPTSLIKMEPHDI
Chain of SPIB (Q01892 whole entry): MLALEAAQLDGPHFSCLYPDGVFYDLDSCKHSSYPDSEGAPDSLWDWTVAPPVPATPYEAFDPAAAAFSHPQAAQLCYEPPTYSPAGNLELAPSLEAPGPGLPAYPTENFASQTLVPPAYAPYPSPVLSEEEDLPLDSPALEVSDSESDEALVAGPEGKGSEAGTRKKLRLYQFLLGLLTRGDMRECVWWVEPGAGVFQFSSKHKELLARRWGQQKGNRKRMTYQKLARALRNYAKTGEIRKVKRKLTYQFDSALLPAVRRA
Chain of ETV5 (P41161 whole entry): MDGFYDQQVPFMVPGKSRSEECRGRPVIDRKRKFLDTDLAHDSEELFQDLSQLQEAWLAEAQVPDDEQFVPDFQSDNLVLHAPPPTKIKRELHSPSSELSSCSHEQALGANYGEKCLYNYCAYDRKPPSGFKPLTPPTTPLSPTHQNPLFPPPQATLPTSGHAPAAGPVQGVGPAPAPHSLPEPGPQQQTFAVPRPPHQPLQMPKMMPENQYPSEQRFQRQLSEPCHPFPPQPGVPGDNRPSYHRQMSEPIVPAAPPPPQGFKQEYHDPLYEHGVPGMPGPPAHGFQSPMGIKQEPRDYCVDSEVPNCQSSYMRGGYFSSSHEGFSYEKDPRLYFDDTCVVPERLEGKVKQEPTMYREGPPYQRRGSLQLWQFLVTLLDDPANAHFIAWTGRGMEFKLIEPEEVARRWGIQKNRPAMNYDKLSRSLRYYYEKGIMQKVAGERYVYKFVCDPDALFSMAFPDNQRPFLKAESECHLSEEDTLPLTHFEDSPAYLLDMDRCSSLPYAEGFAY

On to GCAGCT, for which the binding signal in experiment [1] is 1.04 fold enrichment (6-mer frequency, TF over GST control); in experiment [2], 1.07 fold enrichment (6-mer frequency, TF over GST control); in experiment [3], 1.02 fold enrichment (6-mer frequency, TF over GST control); in experiment [4], 1.06 fold enrichment (6-mer frequency, TF over GST control); in experiment [5] it was 1.03 fold enrichment (6-mer frequency, TF over GST control); in [6], 1.01 fold enrichment (6-mer frequency, TF over GST control). Moreover, the binding signal in experiment [7] was 1.09 fold enrichment (6-mer frequency, TF over GST control); in experiment [8], 1.08 fold enrichment (6-mer frequency, TF over GST control); in experiment [9], 1.06 fold enrichment (6-mer frequency, TF over GST control); in experiment [10], 1.08 fold enrichment (6-mer frequency, TF over GST control); in [11], 1.06 fold enrichment (6-mer frequency, TF over GST control); in experiment [12], 1.07 fold enrichment (6-mer frequency, TF over GST control). Also, the binding signal in experiment [13] is 1.13 fold enrichment (6-mer frequency, TF over GST control); in experiment [14], 1.08 fold enrichment (6-mer frequency, TF over GST control); in [15] it was 1.08 fold enrichment (6-mer frequency, TF over GST control); in experiment [16] it was 1.06 fold enrichment (6-mer frequency, TF over GST control); in experiment [17], 1.11 fold enrichment (6-mer frequency, TF over GST control); in experiment [18], 1.06 fold enrichment (6-mer frequency, TF over GST control).

Values taken from publication PMC7862700, “An all-to-all approach to the identification of sequence-specific readers for epigenetic DNA modifications on cytosine”.
